Experimental data published in the supplement of paper PMC13380429.

Experiments:
[1] = tested on: Vero E6 infected with SARS-CoV-2; assay: morphology score (similarity to uninfected cells); higher = more like uninfected cells; conditions: 24 h
[2] = tested on: Vero E6 infected with SARS-CoV-2; assay: SARS-CoV-2 infection rate relative to infected DMSO; higher = more infection, active = 60 or less; conditions: 24 h

Structure (SMILES)	morphology score [1]	SARS-CoV-2 infection rate [2]
O=C(NCCCN1CCOCC1)c1ccc(Cl)cc1 [eprobemide] (10 µM)	-0.0432	108% (inactive)
COc1ccccc1N1CCN(CCCNc2cc(=O)n(C)c(=O)n2C)CC1 [urapidil] (10 µM)	0.088	101% (inactive)
CCS(=O)(=O)N1CCN(c2ccc(Nc3ncc(C(N)=O)c(NC4CC4)n3)cc2)CC1 (10 µM)	0.439	123% (inactive)
O=C(O)C1=CCCNC1 [guvacine] (10 µM)	0.2	93% (inactive)
O=C1OC2(c3ccc(O)cc3Oc3cc(O)ccc32)c2ccccc21 [fluorescein] (10 µM)	0.0519	110% (inactive)
FC(F)c1nc2ccccc2n1-c1nc(N2CCOCC2)nc(N2CCOCC2)n1 (10 µM)	-0.0463	108% (inactive)
CC(C)[C@H]1[C@@H]2CC[C@@H](C2)[C@@H]1N (10 µM)	0.109	82% (inactive)
CCN[C@@H](C)Cc1cccc(C(F)(F)F)c1 [dexfenfluramine] (10 µM)	-0.224	112% (inactive)
CCSc1ccc2c(c1)N(CCCN1CCN(C)CC1)c1ccccc1S2 [thiethylperazine] (10 µM)	0.722	29.5% (active)
CCC1(C)CC(=O)NC1=O (centres undefined) [ethosuximide] (10 µM)	0.0477	104% (inactive)
N[C@@H](Cc1ccc(Cl)cc1)C(=O)O (racemic) [fenclonine-(+/-)] (10 µM)	0.00322	109% (inactive)
Cc1cc(C(=CNc2ccc(Cl)cc2)C(=O)Nc2ccc(Cl)cc2)on1 (10 µM)	0.005	103% (inactive)
